The text below walks through data of the supplement of paper PMC12645437, “Orthogonal IMiD-Degron Pairs Induce Selective Protein Degradation in Cells” (ACS Chemical Biology, 2025).

This experiment has as its target T1, CRBN, Q96SW2.
T1 chain: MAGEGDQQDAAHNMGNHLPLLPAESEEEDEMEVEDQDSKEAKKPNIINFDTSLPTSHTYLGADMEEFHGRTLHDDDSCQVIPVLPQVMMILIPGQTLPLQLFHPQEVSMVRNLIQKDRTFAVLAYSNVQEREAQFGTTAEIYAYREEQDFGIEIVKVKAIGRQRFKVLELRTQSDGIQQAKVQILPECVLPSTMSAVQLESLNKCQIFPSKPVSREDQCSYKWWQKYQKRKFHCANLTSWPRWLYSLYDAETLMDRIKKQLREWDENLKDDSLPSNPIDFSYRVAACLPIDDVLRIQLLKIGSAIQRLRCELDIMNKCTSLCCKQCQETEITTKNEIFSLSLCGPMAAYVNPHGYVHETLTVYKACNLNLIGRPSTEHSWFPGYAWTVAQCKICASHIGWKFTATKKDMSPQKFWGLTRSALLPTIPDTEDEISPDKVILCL
As to the kind of experiment: log2 fold change of degron read counts, EGFP-low vs EGFP+ sorted cells (limma voom), compound-induced degradation; higher = more compound-induced degradation of the degron-EGFP fusion; degrons are variants of IKZF1/3 zinc finger 2; compound dose not given here. As to conditions: Jurkat, 18 h.

The mark [1] stands for this setting: compound: compound 19 (5-tert-butyl-thalidomide).
The mark [2] stands for this setting: compound: compound 22 (5-morpholino-thalidomide).
Where [3] appears, read: compound: compound 33 (diphenyl IMiD analogue).

Whole data set: some 8,300 sequences, median “log2 fold change of degron read counts, EGFP-low vs EGFP+ sorted cells (limma voom), compound-induced degradation” near -1.1, cut for the highest 2% near 3.2. The full list was thinned out, with the highest values kept by preference.
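Further: pooled lentiviral library of zinc finger degron-EGFP fusions in mCherry-positive Jurkat cells, FACS-sorted after compound exposure, with degron abundance counted by next-generation sequencing.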

Take LECPICGFPCTQKGNLLRHIKL [46L_47E_49P_50I_52G_53F_54P_55C_67L_, Q9UKT9]: the “log2 fold change of degron read counts” value under setting [1] was -1.29, the “log2 fold change of degron read counts” value under setting [2] was -1.77, the “log2 fold change of degron read counts” value under setting [3] is -0.153 and the “log2 fold change of degron read counts” value (compound: thalidomide) was determined as 1.04.

As to FGCNQCGHHFTQKGNLLRHIKL [46F_47G_49N_50Q_52G_53H_54H_55F_67L_, Q9UKT9], the “log2 fold change of degron read counts” value was -2.24 under setting [1], -2.34 under setting [2], -1.76 under setting [3] and -1.83 (compound: thalidomide).

Take FGCEICGHTFTQKGNLLRHIKL [46F_47G_49E_50I_52G_53H_54T_55F_67L_, Q9UKT9]: the “log2 fold change of degron read counts” value runs as follows: under setting [1], -3.25; under setting [2], -2.98; under setting [3], -3.48; (compound: thalidomide) -3.14.

For FMCEICGHIFTQKGNLLRHIKL [46F_47M_49E_50I_52G_53H_54I_55F_67L_, Q9UKT9], the “log2 fold change of degron read counts” value under setting [1] is -2.42, the “log2 fold change of degron read counts” value under setting [2] was -2.92, the “log2 fold change of degron read counts” value under setting [3] was -1.97 and the “log2 fold change of degron read counts” value (compound: thalidomide) is -2.73.

On to LQCNQCGFNCTQKGNLLRHIKL [46L_47Q_49N_50Q_52G_53F_54N_55C_67L_, Q9UKT9], for which the “log2 fold change of degron read counts” value by setting is: under setting [1], -2.28; under setting [2], -2.12; under setting [3], -2.51; (compound: thalidomide) -1.67.

Take FHCPICGHHFTQKGNLLRHIKL [46F_47H_49P_50I_52G_53H_54H_55F_67L_, Q9UKT9]: the “log2 fold change of degron read counts” value under setting [1] is -1.89, the “log2 fold change of degron read counts” value under setting [2] was -2.04, the “log2 fold change of degron read counts” value under setting [3] was -1.22 and the “log2 fold change of degron read counts” value (compound: thalidomide) was -1.88.

As for FDCNVCGAQFTQKGNLLRHIKL [46F_47D_49N_50V_52G_53A_54Q_55F_67L_, Q9UKT9], the “log2 fold change of degron read counts” value is -1.58 under setting [1], -1.29 under setting [2], -0.82 under setting [3] and -0.778 (compound: thalidomide).

Consider FVCEQCGAGFTQKGNLLRHIKL [46F_47V_49E_50Q_52G_53A_54G_55F_67L_, Q9UKT9], for which the “log2 fold change of degron read counts” value is, setting by setting: under setting [1], -1.4; under setting [2], -0.248; under setting [3], 0.586; (compound: thalidomide) 1.2.
